# Bioassay records (PubChem)
# Most compounds without a hit are left out; they make up all but 19% or so of the library.
# DT40 TDP1 CPT = growth inhibition of DT40 Tdp1-/-;hTDP1 cells with camptothecin (screen for TDP1 inhibitors). chicken DT40 Tdp1-/-;hTDP1 cells + 20 nM CPT, ATP luminescence, 48 h. AID 686979. Potency, µM (titrated, usually from 46.2 µM), without a hit: top-dose activity change, negative = growth inhibition, most hits filed as inhibitors. 12% of 420,000 active; also: potency is read from the fitted curve at half-maximal effect; % is scaled to controls: 0 for no effect and ±100 for the full control effect; nearly all actives have a fitted effect of over 55% in size
#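 Chicken DT40 Tdp1-/- cells complemented with human TDP1, 400 cells/well, exposed to compounds plus 20 nM camptothecin for at least 48 h at 37 C; viability read as ATP content by CellTiter-Glo luminescence.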
# SW480 rerep = inducers of DNA re-replication in SW480 colon cancer cells; Potency, µM (series often up to 46.1 µM), for inactives: at the top dose re-replication activation, most hits filed as activators; AID 624297; SW480 DNA re-replication, Hoechst DNA content imaging, 48 h; 1.8% of 340,000 active; also: potency is read from the fitted curve at half-maximal effect; % of control where 0% means no effect; nearly all actives have a fitted effect of over 55% in size
#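 250 cells/well; 23 nL cpd via pin tool; 48 hr, 37 C, 5% CO2; Hoechst 40 min; imager read of total nuclear intensity, ex 405/em 500-530 nm.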
# BCR signal inh = inhibitors of chronic active B-cell receptor signaling; ABC-DLBCL IkBa-CBG/CBR reporter, luminescence ratio, 4 h; Potency, µM (titrated, usually from 46.1 µM), inactives show at the top dose activity change, negative = inhibition, most hits filed as inhibitors; 0.05% of 340,000 active; AID 493014; active = well fitted inhibition curve with a large enough effect in the signal ratio, with a control signal flat, not every such curve was filed as active; inconclusive = small, poorly fitted or top-dose-only effect, or effect the other way, or a change in a side signal; the % refers to the signal ratio;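 also: potency is read from the fitted curve at half-maximal effect; plate controls were basal doxycycline-induced cells for no effect and cells given 10 µM MG132 for full effect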
#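 Compounds up to 46 uM were incubated four hours with TMD8 cells whose green CBG68 luciferase is fused to IkappaBalpha; red CBR luminescence normalised the signal, and concentration-effect curves were fitted to fusion, red and ratio data.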
# IL1B secr inh = inhibitors of inflammasome signaling (IL-1 beta secretion); activity change, % at 57.5 µM; AID 743279; THP-1 LPS/ATP IL-1B secretion, AlphaLISA, 16 h; active compounds read low; 4.7% of 360,000 active; in the data active = activity change below about -50%; inconclusive = mostly about -30% to -49%; also: % is scaled to controls: 0 for no effect and ±100 for the full control effect
#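 Secreted IL-1B measured by AlphaLISA bead assay after 16 h compound exposure of THP-1 cells; compounds (final up to 57.5 uM) added 1 h before LPS (250 ng/mL) and ATP (1.25 mM) stimulation; lower signal means less secretion.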
# DT40 TDP1 no CPT = qHTS for Inhibitors of human tyrosyl-DNA phosphodiesterase 1 (TDP1): qHTS in cells in absence of CPT; DT40 Tdp1-/- hTDP1 cells, no CPT, ATP luminescence, 48 h; Potency, µM (doses to about 46.2 µM), without a hit: at the highest dose activity change, negative = growth inhibition, actives largely listed as inhibitors; 15% of 420,000 active; AID 686978, 2013; also: potency is read from the fitted curve at half-maximal effect; % is scaled to controls: 0 for no effect and ±100 for the full control effect; nearly all actives have a fitted effect of over 55% in size
#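 Compound effects on proliferation are scored in DT40 Tdp1-/-;hTDP1 cells in the absence of CPT. ATP levels (CellTiter-Glo luminescence) are recorded after a ≥48 hr, 37 °C incubation.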
# MCF10A rerep = induces DNA re-replication in MCF 10a normal breast cells; MCF 10A DNA re-replication, Hoechst nuclear intensity, 48 h; 2.9% of 350,000 active; AID 624296; Potency, µM (highest dose often 46.1 µM), without a hit: at the top dose activity, positive = re-replication, usual class: activators; also: potency is read from the fitted curve at half-maximal effect; % of control where 0% means no effect; nearly all actives have a fitted effect of over 50% in size
# Starred values were filed as active, the others as inactive; ? = inconclusive; . = not tested or not shown; [ ] = another dose, or the depositor's remark. Unless noted, calls follow the shape of the dose curve; as a rule, active = well fitted curve in the direction sought with a large enough effect; inconclusive = small, poorly fitted or top-dose-only effect, or another doubt; inactive = no such curve, though single readings can be large; an effect the other way counts as inactive or inconclusive.
SMILES,DT40 TDP1 CPT,SW480 rerep,BCR signal inh,IL1B secr inh,DT40 TDP1 no CPT,MCF10A rerep
CCCCCCSc1cc(-c2nc3ccc(C)cn3c2NCCCC)ccc1OC,?,?,1.0%,-71.8*,?,?
COc1ccc(NC(=O)/C(C#N)=C/c2ccc(-c3ccc(Cl)c(C(=O)O)c3)o2)cc1,18.4µM*,-1.3%,?,5.6,?,-2.2%
COc1ccccc1N1CCN(CC(=O)Nc2nc(C)c(C(=O)N(C)C)s2)CC1,10.0%,-0.7%,0.2%,17.5,-16.0%,-5.4%
COc1ccccc1Nc1c2ccccc2nc2ccccc12,16.4µM*,?,?,-93.0*,16.4µM*,?
Cc1c(C(=O)OC(C)C)sc(NC(=O)C2CCCO2)c1C(=O)OC(C)C (centres undefined),?,15.3%,16.0%,6.0,?,13µM*
Cc1cc(OC(=O)N2CCOCC2)cc(C)c1Cl,-10.4%,-1.1%,.,-10.0,-23.3%,1.2%
CC1=C(C(=O)N(C)C)CC(CC(=O)NCc2cccc3ccccc23)C(=O)N1Cc1ccccc1 (centres undefined),?,.,.,-3.9,?,.
CC[C@]12c3[nH]c4ccccc4c3CCN1C(=O)C(CC(=O)NCCC1=CCCCC1)C[C@@H]2C(=O)N1CCN(C(=O)c2ccco2)CC1 (some centres undefined),?,-8.4%,?,?,?,5.1%
CC1CN2C(c3ccc([N+](=O)[O-])cc3)=CSC2=N1 (centres undefined),5.4%,-10.0%,-3.3%,13.7,-7.0%,-2.2%
CCCc1cc(-c2n[nH]c(=S)n2CC(C)C)cs1,?,-3.3%,?,4.8,20.6µM*,23.9%
CCCCNc1c(-c2ccc(-c3ccc(C(C)=O)cc3)c(OC)c2)nc2cc(C)ccn12,18.4µM*,?,-2.6%,-50.7*,10.3µM*,?
CC(=O)Nc1ccc(S(=O)(=O)N2CCN(c3cc(C)ccc3C)CC2)cc1,16.4µM*,0.0%,1.4%,4.1,?,-5.0%
CCOC(=O)[C@]12CCC=C1N(Cc1ccco1)C(=O)[C@H](CC(=O)NCCC(C)C)C2,-1.0%,.,.,7.6,-26.9%,.
Cc1cc(C)c(C(=O)Nn2c(C)nc3ccccc3c2=O)cc1C,?,-17.0%,1.5%,-6.3,-21.3%,-2.8%
Cc1[nH]c2ccccc2c1/C=C/c1cnc2ccccc2n1,?,.,.,.,12.6µM*,.
O=C(C[C@@H]1C/C=C\C[C@@H](Cc2ccc(F)cc2)C(=O)OCCNC1=O)N[C@H](CO)Cc1ccccc1,20.6µM*,?,1.0%,-18.5,18.4µM*,?
COC(=O)C1CCN(Cc2ccc3c(c2)CN(C(=O)c2cc(C)on2)CCO3)CC1,9.5%[9.04 µM],.,.,.,-17.5%,.
N#CC(C#N)=C1C=CC=CN1/C(=C\c1ccco1)C(=O)c1ccccc1,1.3µM*,?,?,-98.3*,1.46µM*,2.59µM*
Cc1oc(-c2nc3ccccc3n2C)cc1C(=O)c1ccccc1,16.4µM*,?,?,2.0,20.6µM*,?
COc1ccc(N2CCN(S(=O)(=O)CCNC(=O)Cc3ccc(Cl)cc3)CC2)cc1,3.1%,.,.,.,-23.3%,.
CC(=O)Oc1c(Cl)c(N2CCOCC2)c(OC(C)=O)c2ccccc12,20.6µM*,-3.7%,-0.4%,62.9,16.4µM*,?
Cc1cccc(-n2c(-c3ccccc3)c[nH]c2=S)c1C,?,-8.6%,8.2%,-4.0,11.6µM*,-23.2%
COc1ccc(-c2cc([C@H]3[C@@H]4C=CCC[C@@]4(C)C(=O)N3Cc3ccccc3)ccc2F)cc1,?,-3.9%,-0.1%,4.1,25.9µM*,24.8%
Cc1cc(C)cc(OCC(=O)Nc2ccc3c4c(cccc24)CC3)c1,?,0.8%,-1.6%,18.1,?,?
Nc1nnc(N)c2ccccc12,-6.8%,0.8%,-17.8%,0.0,8.4%,?
SMILES,DT40 TDP1 CPT,SW480 rerep,BCR signal inh,IL1B secr inh,DT40 TDP1 no CPT,MCF10A rerep
CCCC(C)c1nnc(NC(=O)C2CC(=O)N(CCc3ccc(F)cc3)C2)s1 (centres undefined),?,1.5%,-10.4%,37.0,?,13.3%
CCOC(=O)C(NC(C)=O)C(O)c1ccc([N+](=O)[O-])cc1 (centres undefined),-2.0%,-1.9%,0.2%,-8.6,-0.5%,-10.1%
O=C(NCCCn1ccnc1)C(=O)NCC(c1cccnc1)N1CCN(c2ccccc2)CC1 (centres undefined),-6.6%,-6.0%,6.9%,-7.6,-3.5%,2.2%
COc1cccc(/C=N/NC(=O)c2ccccc2)c1OS(=O)(=O)c1ccccc1,?,6.9%,-2.2%,-25.7,25.9µM*,?
CC/C(=N/N=C(/CC)c1ccc(O)cc1)c1ccc(O)cc1,14.6µM*,2.1%,.,14.9,8.2µM*,4.5%
Cc1cc(NC(=O)CSc2nc3c(c(=O)n2-c2ccccc2)SC(C)C3)no1 (centres undefined),?,-15.2%,-8.4%,-2.3,20.6µM*,11.9%
COc1ccc([C@@H]2[C@@H](O)[C@H](O)[C@@H](C)N2C)cc1OC,-20.4%[9.04 µM],.,.,.,-15.7%[9.04 µM],.
O=C(NCC1CCC2(CCN(Cc3cccn3-c3ccc(Cl)cn3)CC2)O1)c1ccccc1 (centres undefined),0.3%,.,.,.,-7.1%,.
Cc1ccc(NC(=O)COC(=O)/C=C/c2ccccc2)cc1S(=O)(=O)N1CCOCC1,1.3%,-3.4%,-0.8%,-5.6,9.5%,1.5%
O=c1cnc2cncnc2n1Cc1ccccc1Cl,2.31µM*,.,.,.,1.3µM*,.
Cc1c(/C=N\NC(=O)c2csc3ccccc23)cnn1C,?,20.6µM*,-28.7%,13.9,?,?
Cc1cccc(N2CCN(C(=O)C3CCC(CNS(=O)(=O)c4cccs4)CC3)CC2)c1C (centres undefined),?,?,-9.4%,-17.7,13µM*,?
COc1ccc(-c2ccc(C(=O)NCCc3ccccc3)c3occc23)c(C)c1,20.6µM*,.,.,-15.4,20.6µM*,.
O=C(COc1ccc([N+](=O)[O-])cc1)N1CCC(c2nc3ccccc3s2)CC1,7.31µM*,.,.,.,9.2µM*,.
c1ccc(-c2ccccc2OCCCN2CCOCC2)cc1,-21.4%,0.4%,-1.7%,-0.5,-28.2%,25.0%
Clc1ccc(-c2nnc(-c3ccc(Br)cc3)c(N3CCSCC3)n2)cc1,11.6µM*,-8.8%,?,-17.9,11.6µM*,8.5%
